Experimental data taken from PubChem BioAssay (NCATS).
Inconclusive results are not listed. Active and inactive are the calls of the source. Calls come from the whole dose curve; as a rule, active = well fitted curve in the direction sought with a large enough effect; inconclusive = small, poorly fitted or top-dose-only effect, or another doubt; inactive = no such curve, though single readings can be large; an effect the other way counts as inactive or inconclusive.

Tests used:
HACAT = assay: qHTS assay to identify novel small-molecules to repurpose for Merkel cell carcinoma treatment (AID 1296009); settings: MCC and control cell lines, CellTiter-Glo viability, 72 h; at 44.8 µM (top of the series) unless noted; note: nearly all actives have a fitted effect of over 60% in size
Summary of the method: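 72 hr, 37 degree celsius; NPC 8-pt / MIPE 11-pt dose response; compound pinned in DMSO; CellTiter-Glo, 10 min RT, luminescence; normalized to no-cell and DMSO controls.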

C33A = assay: Primary qHTS to identify gynecologic anti-cancer compounds using libraries of approved drugs and bioactive compounds (AID 1345084); settings: Gynecologic cancer cell panel viability, ATPlite luminescence, 48 h; series mostly up to 57.5 µM; note: % is set by controls: 0 for no effect and ±100 for the full control effect; nearly all actives have a fitted effect of over 55% in size
Summary of the method: (§1)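 48 h compound exposure at 37 C, 5% CO2; five-point qHTS. ATPlite luminescence readout of cell ATP.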

CAOV3 = assay: as above; settings: Gynecologic cancer cell panel viability, ATPlite luminescence, 48 h; series mostly up to 57.5 µM
Summary of the method: as §1

CASKI = assay: as above; settings: Gynecologic cancer cell panel viability, ATPlite luminescence, 48 h; series mostly up to 57.5 µM
Summary of the method: as §1

Es-2 = assay: as above; settings: Gynecologic cancer cell panel viability, ATPlite luminescence, 48 h; series mostly up to 57.5 µM
Summary of the method: as §1

HeLa = assay: as above; settings: Gynecologic cancer cell panel viability, ATPlite luminescence, 48 h; series mostly up to 57.5 µM
Summary of the method: as §1

Hek293T = assay: as above; settings: Gynecologic cancer cell panel viability, ATPlite luminescence, 48 h, control line for the selectivity index; series mostly up to 57.5 µM
Summary of the method: as §1

JEG-3 = assay: as above; settings: Gynecologic cancer cell panel viability, ATPlite luminescence, 48 h; series mostly up to 57.5 µM
Summary of the method: as §1

OV90 = assay: as above; settings: Gynecologic cancer cell panel viability, ATPlite luminescence, 48 h; series mostly up to 57.5 µM
Summary of the method: as §1

PA-1 = assay: as above; settings: Gynecologic cancer cell panel viability, ATPlite luminescence, 48 h; series mostly up to 57.5 µM
Summary of the method: as §1

Tov-21-G = assay: as above; settings: Gynecologic cancer cell panel viability, ATPlite luminescence, 48 h; series mostly up to 57.5 µM
Summary of the method: as §1

Tov112D = assay: as above; settings: Gynecologic cancer cell panel viability, ATPlite luminescence, 48 h; series mostly up to 57.5 µM
Summary of the method: as §1

SKOV3 = assay: as above; settings: Gynecologic cancer cell panel viability, ATPlite luminescence, 48 h; series mostly up to 57.5 µM
Summary of the method: as §1

CC(=O)NC(Cc1c[nH]c2ccccc(=O)c12)C(=O)O (stereo not drawn)
inactive: outcome (HACAT) | Potency (C33A) | Potency (CAOV3) | outcome (CASKI) | Potency (Es-2) | Potency (HeLa) | Potency (Hek293T) | Potency (JEG-3) | Potency (OV90) | Potency (PA-1) | Potency (Tov-21-G) | Potency (Tov112D)

CCc1nn(CCO)c(CC)c1Oc1cc(C#N)cc(C#N)c1
inactive: outcome (HACAT) | Potency (C33A) | Potency (CAOV3) | outcome (CASKI) | Potency (Es-2) | Potency (HeLa) | Potency (Hek293T) | Potency (JEG-3) | Potency (OV90) | Potency (PA-1) | Potency (Tov-21-G) | Potency (Tov112D)

COC(=O)C1=CO[C@@H](O[C@@H]2O[C@H](CO)[C@@H](O)[C@H](O)[C@H]2O)[C@H]2[C@@H]1[C@H](O)[C@H](O)[C@]2(C)O
inactive: outcome (HACAT) inactive [at 17.4 µM] | Potency (C33A) | Potency (CAOV3) | outcome (CASKI) | Potency (Es-2) | Potency (HeLa) | Potency (Hek293T) | Potency (JEG-3) | Potency (OV90) | Potency (PA-1) | Potency (Tov-21-G) | Potency (Tov112D)

COc1c(C)c(OCC=C(C)C)cc2c1CNC2=O
inactive: outcome (HACAT) | Potency (C33A) | Potency (CAOV3) | outcome (CASKI) | Potency (Es-2) | Potency (HeLa) | Potency (Hek293T) | Potency (JEG-3) | Potency (OV90) | Potency (SKOV3) | Potency (Tov-21-G) | Potency (Tov112D)

C=C(CO)C(=O)O[C@H]1C[C@@]23O[C@@H]2CC/C(=C/[C@H]2OC(=O)C(=C)[C@H]12)CO[C@H]3O
inactive: outcome (HACAT) | Potency (C33A) | Potency (CAOV3) | outcome (CASKI) | Potency (Es-2) | Potency (HeLa) | Potency (Hek293T) | Potency (JEG-3) | Potency (OV90) | Potency (PA-1) | Potency (Tov-21-G) | Potency (Tov112D)

COC(=O)C1=CO[C@@H](O[C@@H]2O[C@H](CO)[C@@H](O)[C@H](O)[C@H]2O)[C@H]2[C@@H]1C=C[C@]21C=C([C@H](C)OC(=O)/C=C/c2ccc(O[C@@H]3O[C@H](CO)[C@@H](O)[C@H](O)[C@H]3O)cc2)C(=O)O1
inactive: outcome (HACAT) inactive [at 17.4 µM] | Potency (C33A) | Potency (CAOV3) | outcome (CASKI) | Potency (Es-2) | Potency (HeLa) | Potency (Hek293T) | Potency (JEG-3) | Potency (OV90) | Potency (SKOV3) | Potency (Tov-21-G) | Potency (Tov112D)

CCCC(C(=O)O)c1c(C)nc2ccc(Cl)cc2c1-c1ccccc1 (stereo not drawn)
inactive: outcome (HACAT) | Potency (C33A) | Potency (CAOV3) | outcome (CASKI) | Potency (Es-2) | Potency (HeLa) | Potency (Hek293T) | Potency (JEG-3) | Potency (OV90) | Potency (PA-1) | Potency (Tov-21-G) | Potency (Tov112D)

C/C=C/C=C/[C@@H]1O[C@](O)([C@H](CC)C(=O)NC/C=C/C=C(\C)[C@@H](OC)[C@@H](C)[C@@H]2O[C@H](/C=C/C=C/C=C(\C)C(=O)c3c(O)ccn(C)c3=O)[C@H](O)[C@@H]2O)[C@H](O)[C@H](O)C1(C)C
inactive: outcome (HACAT) inactive [at 9.27 µM] | activity change, negative = cytotoxicity (C33A) 0.106% [at 11.6 µM] | activity change, negative = cytotoxicity (CAOV3) 11.3% [at 11.6 µM] | activity change, negative = cytotoxicity (CASKI) -1.78% [at 11.6 µM] | activity change, negative = cytotoxicity (Es-2) -3.84% [at 11.6 µM] | activity change, negative = cytotoxicity (HeLa) 12.5% [at 11.6 µM] | activity change, negative = cytotoxicity (Hek293T) -0.774% [at 11.6 µM] | activity change, negative = cytotoxicity (JEG-3) -3.88% [at 11.6 µM] | activity change, negative = cytotoxicity (OV90) -4.64% [at 11.6 µM] | activity change, negative = cytotoxicity (PA-1) -1.69% [at 11.6 µM] | activity change, negative = cytotoxicity (Tov-21-G) -0.814% [at 11.6 µM] | activity change, negative = cytotoxicity (Tov112D) -0.13% [at 11.6 µM]

Cc1cc(Cn2cnc3c2CC(C(=O)O)N(C(=O)C(c2ccccc2)c2ccccc2)C3)ccc1N(C)C (stereo not drawn)
inactive: outcome (HACAT) | Potency (C33A) | Potency (CAOV3) | outcome (CASKI) | Potency (Es-2) | Potency (HeLa) | Potency (Hek293T) | Potency (JEG-3) | Potency (OV90) | Potency (PA-1) | Potency (Tov-21-G) | Potency (Tov112D)
